Screens (PubChem)
FBA Mtb inh – Mtb fructose-bisphosphate aldolase inhibition | P9WQA3 | purified M. tuberculosis FBA, fluorescence read-out | inhibition, % at 1 µM | 2.3% of 360,000 active;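 further: 0% = vehicle and 100% = reference inhibitor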
Target sequence (P9WQA3 whole entry, looked up): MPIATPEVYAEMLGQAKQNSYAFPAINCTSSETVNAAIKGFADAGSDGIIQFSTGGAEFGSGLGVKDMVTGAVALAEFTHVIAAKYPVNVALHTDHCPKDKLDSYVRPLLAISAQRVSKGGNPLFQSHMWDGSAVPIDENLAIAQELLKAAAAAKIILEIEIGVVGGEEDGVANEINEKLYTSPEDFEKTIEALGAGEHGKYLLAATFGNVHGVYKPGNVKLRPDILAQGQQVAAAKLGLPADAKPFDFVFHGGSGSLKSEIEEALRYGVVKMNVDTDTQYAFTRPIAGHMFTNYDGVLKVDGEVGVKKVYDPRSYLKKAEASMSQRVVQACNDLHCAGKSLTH
Yp Topo-I inh – blocks Yersinia pestis topoisomerase I activity | Y. pestis Topo-I cleavage product accumulation, plate reader | activity, % at 10 µM | 0.064% of 360,000 active; in the data active means activity above about 50%, passing the limit was not always enough
PrPC surface inh – cell surface PrPC inhibition, primary TR-FRET screen; AID 720596; inhibition, % at 13.8 µM; TR-FRET read-out; P04156; 0.43% of 370,000 active; in the data active means inhibition above about 24%; further: 0% = median of the test wells and 100% = reference compound wells
GDH-TPI counter-1 – GDH-TPI coupled enzyme inhibition counter-screen | GDH-TPI coupled enzyme counterscreen, NADH absorbance | 1.2% of 360,000 active | inhibition, % at 4.8 µM; in the data active means inhibition above about 30%;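 further: 0% = DMSO wells and 100% = wells lacking the enzyme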
Mtb hypoxia inh – reduces hypoxia-regulated biosensor signal in M. tuberculosis; M. tuberculosis hypoxia-regulated fluorescent reporter, fluorescence; fluorescence inhibition, % (no concentration beside the values); 0.1% of 300,000 active; in the data active means fluorescence inhibition mostly above about 23%, no sharp cut-off; inactive means mostly below about 17%
PrP 5UTR inh – suppresses PrP 5' UTR mRNA reporter expression | cell-based PrP 5' UTR mRNA reporter, plate reader | AID 488862 | 0.35% of 340,000 active | inhibition, % (test concentration not listed); in the data active means inhibition above about 52%; further: 0 = median of the neutral control wells
Mtb FBA confirm – Mtb FBA inhibition, confirmed. shares compounds with FBA Mtb inh. inhibition, % at 1 µM. purified M. tuberculosis FBA, fluorescence read-out. 78% of 5,600 active. AID 651616;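 further: 0% = vehicle wells and 100% = reference inhibitor wells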
GDH-TPI counter-2 – inhibits GDH-TPI coupling enzymes, flagging Mtb FBA hits; GDH-TPI coupled enzyme counterscreen, fluorescence; inhibition, % at 1 µM; shares compounds with FBA Mtb inh; 81% of 5,600 active; AID 652141; in the data active means inhibition above about 10%
GDH-TPI DR – counter-screen for M. tuberculosis FBA inhibitors: GDH-TPI dose response | shares compounds with FBA Mtb inh | GDH-TPI coupled enzyme assay, fluorescence, artifact counterscreen | 79% of 170 active | IC50, µM; call rule not given here
Starred values were filed as active, the others as inactive; nt = not tested or not shown; + = active, no number. Shown are actives, neighbours in structure and some others; about 3.8% of the full set was active somewhere. Unless noted, no stated cut-off is given here; in the data, active means inhibition above about 27%; inactive means the rest.

SMILES	FBA Mtb inh	Yp Topo-I inh	PrPC surface inh	GDH-TPI counter-1	Mtb hypoxia inh	PrP 5UTR inh	Mtb FBA confirm	GDH-TPI counter-2	others
CC(C)Cn1c(N)c(C(=O)NCCN2CCOCC2)c2nc3ccccc3nc21	110*	17	-4	22	15	-19	77*	73*
CCN(CC)c1ccc2c(C)cc(=O)oc2c1	108*	10	2	14	8	-4	125*	88*
O=c1oc(Nc2cccc(Cl)c2)nc2ccccc12	48*	3	-9	-6	10	-56	34*	18*
CCc1ccc2c(c1)C(=NN(C)C(=S)NC)C(=O)N2	nt	nt	nt	nt	13	nt	nt	nt
CN(CCO)C(=O)C1CCN(c2ncc(C(F)(F)F)cc2Cl)CC1	41*	9	6	4	-6	-34	79*	63*
Clc1ccc(/C=N/Nc2ncnc3nc[nH]c23)cc1	-2	0	-12	20	nt	-23	nt	nt
CCCCNC(=S)NN=Cc1ccc(OCC(=O)Nc2c(C)cc(C)cc2C)c(OC)c1	nt	nt	nt	nt	8	nt	nt	nt
Cc1ccc(-c2nc3ccc(C)cn3c2CC(=O)N(C)C)cc1	52*	0	10	1	3	-8	56*	47*
O=[N+]([O-])c1ccc(OC(F)F)c(C=Nn2cnnc2)c1	nt	nt	nt	nt	-2	nt	nt	nt
C=CCc1c(OC)ccc2ccc(=O)oc12	55*	-13	5	6	13	-12	124*	105*
COc1cc2cc(CN(Cc3nnnn3Cc3ccco3)C3CCCCC3)c(=O)[nH]c2cc1OC	40*	-10	-4	9	4	-2	63*	53*
O=C(NN=Cc1ccc([N+](=O)[O-])cc1)c1cccc(N2CCCC2=O)c1	nt	nt	nt	nt	7	nt	nt	nt
O=C(O)COc1ccc(/C=N/n2c(COc3ccccc3)nc3ccccc3c2=O)cc1	-2	2	-3	-1	nt	-10	nt	nt
Cc1oc2c(O)c(O)ccc2c(=O)c1-c1cnn(-c2ccccc2)c1	-1	2	-2	11	6	-36	nt	nt
COc1cc2cc(C(=O)N(C)C3CCS(=O)(=O)C3)[nH]c2cc1OC (stereo unspecified)	31*	-1	-1	19	-3	0	7	-2
COc1ccc2c(c1)c(C)cc[n+]2Cc1ccccc1	41*	4	-13	6	0	-54	59*	57*
CC(C)=CC(=O)O[C@@H]1Cc2c(ccc3ccc(=O)oc23)OC1(C)C	33*	20	-5	16	8	-9	35*	26*
CCN1C(=O)C2C(c3ccc(-c4ccc(F)cc4)c(OC)c3)N3CCCC[C@@]3(C(=O)OC)C2C1=O (stereo partly specified)	nt	nt	nt	nt	2	nt	nt	nt
C/C(=N\Nc1ccc(Cl)c(C(=O)O)c1)c1cccc2ccccc12	-1	0	-10	16	nt	-19	nt	nt
COc1cc2c(cc1OC)C(c1ccc(Cl)cc1)=NCC2	-1	6	1	11	21	-17	nt	nt
Cc1ccc(S(=O)(=O)NN=Cc2ccc3c(c2)OCO3)cc1	nt	nt	nt	nt	4	nt	nt	nt
COc1ccc(-c2nc(C(=O)NCC3CCCO3)cc3c2[nH]c2ccccc23)cc1 (stereo unspecified)	30*	-3	15	9	nt	-24	+	+
Oc1ccc(-c2nc3ccccn3c2NCc2ccco2)cc1	52*	-11	-4	12	12	-28	70*	55*
COCc1c(C(=O)NN=Cc2ccc(C)o2)nnn1-c1nonc1N	nt	nt	nt	nt	0	nt	nt	nt
COc1c2ccc(C(=O)NCc3cc(C(F)(F)F)cc(C(F)(F)F)c3)cc2nn1C	46*	7	19	0	1	-16	97*	73*
SMILES	FBA Mtb inh	Yp Topo-I inh	PrPC surface inh	GDH-TPI counter-1	Mtb hypoxia inh	PrP 5UTR inh	Mtb FBA confirm	GDH-TPI counter-2	others
Cc1cc(=O)oc2c(C)c(OCC(=O)N3C[C@H]4C[C@@H](C3)c3cccc(=O)n3C4)ccc12	4	2	6	5	nt	-23	nt	nt
CCC(C)NC(=O)c1c(N)n(Cc2ccc3c(c2)OCO3)c2nc3ccccc3nc12 (stereo unspecified)	20	-4	-3	20	nt	-5	nt	nt
Cc1cccc(-n2c(=O)[nH]c3c(C(N)=O)nc(CC(C)C)nc32)c1	46*	-7	3	9	3	-12	94*	76*
O=c1c(/C=N/N2CCOCC2)c(O)n(-c2ccccc2)c(=S)n1-c1ccccc1	-5	-5	12	21	nt	-11	nt	nt
Cc1ccc2oc(-c3ccc(NC(=O)CC(C)C)cc3)nc2c1	30*	1	11	16	1	-135	39*	36*
COC(=O)C1C[C@]2(Br)c3ccccc3N(S(=O)(=O)c3ccccc3)C2N1C(=O)OC (stereo partly specified)	nt	nt	nt	nt	3	nt	nt	nt
CCCc1cc(=O)n2[nH]c(C)c(-c3ccccc3)c2n1	27*	-8	3	0	3	13	2	-2
O=C(Cn1cnc2ccccc21)NN=Cc1cccc([N+](=O)[O-])c1	nt	nt	nt	nt	-8	nt	nt	nt
COC(=O)C1=C(c2ccccc2OCc2ccccc2)CC2CCC1N2C(=O)NCCN1CCOCC1 (stereo unspecified)	nt	nt	nt	nt	11	nt	nt	nt
CCC(C)n1ncn(-c2ccc(N3CCN(c4ccc(OCC5COC(Cn6cncn6)(c6ccc(Cl)cc6Cl)O5)cc4)CC3)cc2)c1=O (stereo unspecified)	6	18	-3	1	-12	14	nt	nt
CCN1C(=O)C(=c2sc(=C3Sc4ccccc4N3C)c(=O)n2C)N(C)C1=S	nt	nt	nt	nt	3	nt	nt	nt
CCn1nnnc1SCC(=O)N1CCOCC1	89*	-2	2	2	nt	-1	+	+
O=C(Nc1ccc2c(c1)C(=O)NC2=O)c1ccccc1Cl	30*	0	-5	12	5	-4	7	-2
COc1cc(C=NNC(=O)/C(=C\c2ccc([N+](=O)[O-])cc2)NC(=O)c2ccccc2)cc(OC)c1O	nt	nt	nt	nt	3	nt	nt	nt
COC(c1ccccc1)c1nnc(CCC(=O)N(C)CCCC2CCCC2)o1 (stereo unspecified)	28*	42	1	3	2	-72	123*	100*
CSc1ccc(C=Nn2c(C)cc(C)cc2=O)cc1	nt	nt	nt	nt	10	nt	nt	nt
COc1ccc(-n2c(C)cc3cc(OC(C)=O)ccc32)cc1	58*	3	-1	5	6	-4	68*	49*
Cc1ccc(C(=O)N/C(=C\c2cccs2)C(=O)N2CCCCCC2)cc1	4	-2	0	23	nt	-6	nt	nt
CCCNC(=O)COC(=O)c1cc2c(=O)n3ccccc3nc2s1	76*	-4	-4	5	4	-36	10	3
COc1ccc(-c2nn(-c3ccccc3)cc2N)cc1	93*	-4	0	6	-3	-95	+	+
